The target of experiment [1] is T1, Serine/threonine-protein kinase TAO3 (Homo sapiens) (UniProt Q9H2K8).
T1 sequence (whole entry): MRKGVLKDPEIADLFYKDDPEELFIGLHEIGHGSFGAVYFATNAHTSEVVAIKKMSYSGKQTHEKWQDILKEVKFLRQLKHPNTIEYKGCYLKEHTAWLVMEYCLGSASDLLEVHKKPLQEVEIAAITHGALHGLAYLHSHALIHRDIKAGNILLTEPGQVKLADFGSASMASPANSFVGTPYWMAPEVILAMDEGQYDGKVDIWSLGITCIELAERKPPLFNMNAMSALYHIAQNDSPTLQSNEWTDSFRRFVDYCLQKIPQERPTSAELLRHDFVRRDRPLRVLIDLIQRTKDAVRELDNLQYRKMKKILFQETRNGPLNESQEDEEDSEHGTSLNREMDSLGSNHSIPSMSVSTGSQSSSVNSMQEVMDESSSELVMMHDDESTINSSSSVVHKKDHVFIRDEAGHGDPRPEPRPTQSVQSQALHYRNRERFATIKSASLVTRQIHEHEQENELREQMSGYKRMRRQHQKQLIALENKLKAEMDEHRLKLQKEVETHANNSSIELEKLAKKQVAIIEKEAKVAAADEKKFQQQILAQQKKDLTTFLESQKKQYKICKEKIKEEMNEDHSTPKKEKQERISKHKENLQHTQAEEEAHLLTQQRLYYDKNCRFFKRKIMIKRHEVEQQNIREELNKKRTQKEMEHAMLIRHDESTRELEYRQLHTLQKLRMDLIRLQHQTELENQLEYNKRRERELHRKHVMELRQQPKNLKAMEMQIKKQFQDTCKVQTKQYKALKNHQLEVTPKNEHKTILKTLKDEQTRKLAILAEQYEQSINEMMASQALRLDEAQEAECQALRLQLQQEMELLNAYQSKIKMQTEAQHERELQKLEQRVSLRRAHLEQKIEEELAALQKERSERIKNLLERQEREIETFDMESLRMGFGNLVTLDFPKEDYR
To be noted: at 10 µM.

In experiment [2] the target is T2, Serine/threonine-protein kinase TBK1 (Homo sapiens) (UniProt Q9UHD2).
T2 sequence (whole entry): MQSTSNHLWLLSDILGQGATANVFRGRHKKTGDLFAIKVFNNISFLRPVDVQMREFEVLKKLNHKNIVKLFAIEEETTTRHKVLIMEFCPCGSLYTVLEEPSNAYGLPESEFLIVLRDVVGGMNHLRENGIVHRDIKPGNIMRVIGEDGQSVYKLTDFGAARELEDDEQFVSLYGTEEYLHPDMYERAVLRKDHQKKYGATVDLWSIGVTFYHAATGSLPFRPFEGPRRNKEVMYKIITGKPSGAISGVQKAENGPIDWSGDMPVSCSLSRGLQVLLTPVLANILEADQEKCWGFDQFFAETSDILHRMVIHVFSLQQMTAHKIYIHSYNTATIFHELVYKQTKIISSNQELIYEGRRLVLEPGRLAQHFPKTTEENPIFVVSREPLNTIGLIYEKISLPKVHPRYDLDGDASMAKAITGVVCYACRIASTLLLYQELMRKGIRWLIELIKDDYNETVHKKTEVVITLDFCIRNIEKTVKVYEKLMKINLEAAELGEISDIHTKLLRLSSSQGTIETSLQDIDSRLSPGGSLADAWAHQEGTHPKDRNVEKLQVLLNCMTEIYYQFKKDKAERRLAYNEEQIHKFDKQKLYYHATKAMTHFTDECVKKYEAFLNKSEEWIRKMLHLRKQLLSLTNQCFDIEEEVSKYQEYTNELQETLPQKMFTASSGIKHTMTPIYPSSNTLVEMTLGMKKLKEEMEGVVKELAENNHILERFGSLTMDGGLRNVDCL
To be noted: at 1 µM.

Experiment [3] has as its target T2, Serine/threonine-protein kinase TBK1 (Homo sapiens). To be noted: at 10 µM.
Experiment [4] deals with T3, TGF-beta receptor type-1 (Homo sapiens) (UniProt P36897).
T3 sequence (whole entry): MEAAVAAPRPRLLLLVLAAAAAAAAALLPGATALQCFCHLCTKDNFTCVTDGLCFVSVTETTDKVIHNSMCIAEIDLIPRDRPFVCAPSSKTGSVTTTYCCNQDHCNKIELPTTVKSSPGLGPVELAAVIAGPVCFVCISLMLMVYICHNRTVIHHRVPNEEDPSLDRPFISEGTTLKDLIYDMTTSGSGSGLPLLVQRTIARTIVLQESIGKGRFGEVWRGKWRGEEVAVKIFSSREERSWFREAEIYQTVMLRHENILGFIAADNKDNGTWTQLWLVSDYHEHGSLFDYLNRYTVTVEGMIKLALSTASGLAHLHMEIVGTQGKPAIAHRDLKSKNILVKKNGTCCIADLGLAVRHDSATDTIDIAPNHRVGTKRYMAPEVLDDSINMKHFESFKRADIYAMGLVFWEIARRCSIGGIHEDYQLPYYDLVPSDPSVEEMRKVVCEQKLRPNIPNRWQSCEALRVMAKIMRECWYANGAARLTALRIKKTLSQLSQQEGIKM
To be noted: at 10 µM.

In experiment [5] the target is T4, Inhibitor of nuclear factor kappa-B kinase subunit alpha (Homo sapiens) (UniProt O15111).
T4 sequence (whole entry): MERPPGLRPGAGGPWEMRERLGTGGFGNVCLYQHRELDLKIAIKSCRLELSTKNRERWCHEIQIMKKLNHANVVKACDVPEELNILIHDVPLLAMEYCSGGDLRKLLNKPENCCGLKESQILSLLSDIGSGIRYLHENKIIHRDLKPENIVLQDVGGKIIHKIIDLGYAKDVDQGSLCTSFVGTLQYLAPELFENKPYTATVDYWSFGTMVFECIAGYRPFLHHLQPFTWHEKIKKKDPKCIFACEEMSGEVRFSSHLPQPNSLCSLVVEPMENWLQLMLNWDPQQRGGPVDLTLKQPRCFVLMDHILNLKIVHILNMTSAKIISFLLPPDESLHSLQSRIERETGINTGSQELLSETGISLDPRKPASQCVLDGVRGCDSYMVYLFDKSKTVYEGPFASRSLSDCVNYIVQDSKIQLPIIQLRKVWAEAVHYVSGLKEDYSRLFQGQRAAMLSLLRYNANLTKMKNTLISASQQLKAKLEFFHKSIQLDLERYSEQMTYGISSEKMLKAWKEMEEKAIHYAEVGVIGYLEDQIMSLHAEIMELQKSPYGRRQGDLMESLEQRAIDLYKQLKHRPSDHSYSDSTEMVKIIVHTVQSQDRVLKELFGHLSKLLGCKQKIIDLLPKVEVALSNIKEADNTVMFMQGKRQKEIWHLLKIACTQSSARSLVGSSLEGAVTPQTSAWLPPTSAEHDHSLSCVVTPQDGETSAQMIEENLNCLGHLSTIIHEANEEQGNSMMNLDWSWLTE
The note with it: at 1 µM.

Experiment [6] concerns the target T4, Inhibitor of nuclear factor kappa-B kinase subunit alpha (Homo sapiens). The note with it: at 10 µM.
The target in experiment [7] is T5, Inhibitor of nuclear factor kappa-B kinase subunit beta (Homo sapiens) (UniProt O14920).
T5 sequence (whole entry): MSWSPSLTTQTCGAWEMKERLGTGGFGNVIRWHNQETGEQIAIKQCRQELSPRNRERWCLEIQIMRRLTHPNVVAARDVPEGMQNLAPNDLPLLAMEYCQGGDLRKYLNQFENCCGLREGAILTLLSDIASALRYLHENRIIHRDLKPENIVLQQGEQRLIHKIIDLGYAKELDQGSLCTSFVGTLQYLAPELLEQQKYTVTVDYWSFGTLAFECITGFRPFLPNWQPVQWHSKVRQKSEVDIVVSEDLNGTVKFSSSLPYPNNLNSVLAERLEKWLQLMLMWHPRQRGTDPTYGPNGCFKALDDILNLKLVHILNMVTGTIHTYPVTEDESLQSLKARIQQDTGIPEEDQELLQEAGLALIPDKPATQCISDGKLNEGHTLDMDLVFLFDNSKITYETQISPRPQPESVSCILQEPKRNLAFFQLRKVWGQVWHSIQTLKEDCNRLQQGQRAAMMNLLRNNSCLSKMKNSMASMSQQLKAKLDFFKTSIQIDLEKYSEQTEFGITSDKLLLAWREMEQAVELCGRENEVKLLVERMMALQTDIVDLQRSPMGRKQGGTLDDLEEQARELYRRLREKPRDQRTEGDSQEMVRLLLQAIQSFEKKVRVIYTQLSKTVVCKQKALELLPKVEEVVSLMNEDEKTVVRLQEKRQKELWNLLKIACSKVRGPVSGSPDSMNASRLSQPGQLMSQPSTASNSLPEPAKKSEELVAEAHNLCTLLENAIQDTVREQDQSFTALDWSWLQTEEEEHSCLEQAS
The note with it: at 1 µM.

SMILES strings stand for the structures.

In general, residual activity refers to the signal under treatment as a percentage of the control signal.

`c1ccc(-c2cnc(Nc3ccc(OCCN4CCCC4)cc3)s2)cc1`: the residual activity was determined as 27% in experiment [1]; 70% in experiment [2]; 23% in experiment [3]; 74% in experiment [4]; 77% in experiment [5]; 66% in experiment [6]. Also, the residual activity in experiment [7] came to 116%.

These data come from ChEMBL document CHEMBL2218924, “A broad activity screen in support of a chemogenomic map for kinase signalling research and drug discovery” (Biochem J, 2013).
